In PubChem BioAssay AID2314 (National Center for Advancing Translational Sciences (NCATS), 2010):
Screen size: about 300,000 compounds; about 37,000 (12%) were called active. The sample holds actives, similar compounds and a random draw of the others, so the mix is not that of the screen. Cut-off read from the data, not from the text of the source: active = max response mostly above about 13% (no sharp cut-off); inactive = mostly below about 14%.

Test: Cycloheximide Counterscreen for Small Molecule Inhibitors of Shiga Toxin; note: read at 38.3 µM for the half of the compounds with a filed dose; 0% is about no effect
Conditions: cell reporter, cycloheximide protein synthesis inhibition counterscreen; active compounds read high

Compound | max response
CCC(=O)N1c2ccc(S(=O)(=O)CCC(=O)N3CCN(c4ccccc4)CC3)cc2CC1C (stereo unspecified) | -1.91% (inactive)
Cn1cnnc1SCc1nnc(-c2ccccc2Br)o1 | 24% (active)
CC(C)N1C(=S)SC(C)(C)C1n1oc(=O)n(-c2ccc(Cl)c(Cl)c2)c1=O (stereo unspecified) | -1.96% (inactive)
COCCNC(=O)COc1ccc(C)c(C)c1 | 9.18% (inactive)
COc1ccc(C(=O)NC2(C(F)(F)F)NC(=O)N(CCCc3ccccc3)C2=O)c(OC)c1OC (stereo unspecified) | 10.5% (inactive)
CCC(=O)Nc1nc(C)c(C(=O)Nc2cccc(Cl)c2)s1 | 16.2% (active)
O=C(CN1C(=O)COc2ccc(Cl)cc21)Nc1ccc(N2CCOCC2)cc1 | 1.87% (inactive)
S=c1[nH]nc(-c2ccco2)n1/N=C/c1ccc(Br)s1 | 1.13% (inactive)
CC(C)OCCCNC(=O)CN1C(=O)/C(=C/c2ccccc2F)Oc2ccccc21 | -1.24% (inactive)
CC(C)Oc1ccc(CN2CCC(n3nccc3NC(=O)c3cccnc3)CC2)cc1 | 2.69% (inactive)
CC1CCN(S(=O)(=O)c2nnc(NC(=O)COc3ccccc3F)s2)CC1 | -2.77% (inactive)
CCc1n[nH]c(=S)n1/N=C/c1c[nH]c2ccc(Br)cc12 | -1.29% (inactive)
CC(=O)Nc1ccc(NC(=O)CN2CCCC(C)C2)c(Cl)c1 (stereo unspecified) | 22.7% (active)
Cc1cccc(N2Cc3ccccc3C2=NC(=O)c2ccc(Cl)nc2)c1 | 35.1% (active)
COc1cc(C(=O)NCc2cc3cc(Cl)ccc3n2C)cc(OC)c1OC | 9.33% (inactive)
CCCNC(=O)OC[C@H]1O[C@H](CCO/N=C/[C@@H](NS(=O)(=O)c2ccc(C)cc2)[C@H](C)/C=C/CC(=O)OC)C=C[C@@H]1Oc1ccc(OC)cc1 | -2.36% (inactive)
Cc1cc(C(=O)NNS(=O)(=O)c2ccccc2C(F)(F)F)nn1C(C)(C)C | 7.74% (inactive)
CC1(C)Cc2c(sc(NC(=O)C(=O)NCC3CCCO3)c2C(=O)O)CO1 (stereo unspecified) | 0.548% (inactive)
CC(C)CN(Cc1c(O)ccc2c(=O)c(-c3ccccc3)coc12)CC(C)C | 8.57% (inactive)
CCOc1ccc(S(=O)(=O)NCCCn2ccnc2)cc1NC(C)=O | -3.29% (inactive)
O=C(/C=C/Nc1ccccc1)c1cnc(-c2ccccc2)s1 | 1.67% (inactive)

Compound | max response
CCN(C(=O)COC(=O)/C=C/c1nc2ccccc2s1)C1CCS(=O)(=O)C1 (stereo unspecified) | -3.69% (inactive)
Cc1cccc(C)c1NC(=O)N1CC(C)OC(C)C1 (stereo unspecified) | -0.915% (inactive)
O=C(CN1CCN(S(=O)(=O)c2ccc(Cl)s2)CC1)NCc1ccc(Cl)cc1 | 30.7% (active)
COc1ccc(CNC(=O)C2CC(c3ccc(C(F)(F)F)cc3)=NO2)cc1 (stereo unspecified) | -0.982% (inactive)
COc1cc(SC)ccc1C(=O)NCCOc1ccccc1Cl | 57.7% (active)
COC(=O)c1c(-c2ccc(C)cc2)csc1N | 9.52% (inactive)
CC(=O)Nc1cccc(-c2nc3ccccc3s2)c1C | 23.7% (active)
CC(C)c1ccc(C(=O)OC2CCOC2=O)cc1 (stereo unspecified) | 6.8% (inactive)
Cc1cc2c(c(=O)n1C)C(C(C)C)C(C#N)=C(N)O2 (stereo unspecified) | -2.6% (inactive)
Cc1ccc2c(c1)c1ncn(Cc3ccc(F)cc3)c(=O)c1n2C | -2.24% (inactive)
O=C(c1ccccc1)c1ccc(C(=O)N2CCN(c3ccccc3)CC2)cc1 | 11.3% (inactive)
O=C(Nc1ccncc1)c1cc2ccccc2o1 | 22.3% (active)
CSc1ccccc1OCc1cc(C(=O)N(C)CCc2c(C)n[nH]c2C)no1 | 15.1% (inactive)
COC1=C(N2CCOCC2)C(=O)c2ccccc2C1=O | 0.793% (inactive)
FC(F)Oc1ccc(NC(=S)NCc2ccco2)cc1Cl | 11.2% (inactive)
COc1ccc(/C(C)=N/NC(=O)c2ccc3nc[nH]c3c2)cc1 | -2.63% (inactive)
Cc1cc2nc(-c3ccc(NC(=O)c4cccnc4)cc3)oc2cc1C | 32.1% (active)
Cc1cc(C)cc(NC(=O)NC2CCCCCCC2)c1 | 17.4% (active)
Cc1csc(NC(=O)CSc2nc(=O)cc(N)n2-c2ccc(F)cc2)n1 | 16.3% (inactive)
O=C(Cc1ccccc1Cl)N1CCOCC1 | -3.01% (inactive)
CCCc1ccc(OCC(O)CN2CCN(CCO)CC2)cc1 (stereo unspecified) | -1.67% (inactive)

Compound | max response
COc1ccc(-c2nn(-c3ccccc3)cc2/C=N/Nc2ccccn2)cc1OC | 14.8% (active)
c1ccc(CN=C2Nc3ccccc3CS2)nc1 | 36.1% (active)
CCOC(=O)c1csc(NC(=O)Nc2cccc(OC)c2)n1 | 15% (active)
CCO[C@@H]1OC(C(=O)NCc2nc3ccccc3[nH]2)=C[C@H](C2CCCCC2)[C@H]1CCCO | -1.94% (inactive)
CCN(CC)c1ccc(C(=O)OCC(=O)c2ccco2)cc1 | 7.36% (inactive)
CC(C)Oc1c(Br)cc(Br)cc1/C=N/NC(N)=S | -0.405% (inactive)
O=C1c2ccccc2NC(c2ccccn2)N1NS(=O)(=O)c1ccccc1 (stereo unspecified) | 3.3% (inactive)
Cc1ccc(/C=N/NC(=O)CNC(=O)COc2ccccc2)o1 | -7.97% (inactive)
COc1ccccc1N1CCN(C(=O)C(=O)N/N=C/c2ccccc2F)CC1 | -0.733% (inactive)
Brc1ccc(-c2nn[nH]n2)cc1 | 9.02% (inactive)
N#CC1(NC(=O)COC(=O)CCN=C2NS(=O)(=O)c3ccccc32)CCCCC1 | -3.22% (inactive)
Cc1ccc(C(CNC(=O)Nc2ccccc2)N2CCN(C)CC2)cc1 (stereo unspecified) | -1.45% (inactive)
O=C(NCc1ccco1)C1(c2ccc(Cl)cc2)CCCC1 | -3.56% (inactive)
Cc1cnc(NC(=O)C2CCCC2)s1 | 23.2% (active)
C=C1O[C@@](CO)(n2cnc3c(N)ncnc32)[C@H](O)[C@@H]1O | 1.03% (inactive)
Cc1noc(C)c1COc1ccc2ccc(=O)oc2c1 | -2.41% (inactive)
COc1ccc([N+](=O)[O-])cc1N(CC(O)Cn1nnc2ccccc21)S(=O)(=O)c1ccc(C)cc1 (stereo unspecified) | 10.2% (inactive)
O=C(N/N=C\c1ccc(-c2ccc(Cl)c(Cl)c2)o1)C(=O)N1CCCC1 | -1.36% (inactive)
CC(C)OCCCNC(=O)c1ccc(C2SCC(=O)N2Cc2ccco2)cc1 (stereo unspecified) | -3.14% (inactive)
